18 compounds from PubChem BioAssay (NCATS) can be followed below.

Results filed as inconclusive are left out. Calls of active or inactive are those of the source. Calls follow the shape of the dose curve; as a rule, active = well fitted curve in the direction sought with a large enough effect; inconclusive = small, poorly fitted or top-dose-only effect, or another doubt; inactive = no such curve, though single readings can be large or run the other way.
% is scaled to controls: 0 for no effect and ±100 for the full control effect; potency is read from the fitted curve at half-maximal effect.

The nature of the assay: qHTS Assay for Identifying Gametocytocidal Compounds (AID 743244).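 As to max response: actives lower the fluorescent signal which means gametocytes are killed.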 The settings on record: P. falciparum 3D7 stage III-V gametocytes, alamarBlue, 72 h; max response: hits give low values. The procedure, abridged: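 P. falciparum 3D7 stage III–V gametocytes (20,000 cells/well) were exposed to compounds for 72 h at 37 °C, 5% CO2. AlamarBlue was then added for 24 h; decreased resorufin fluorescence (Ex 525/Em 598 nm) indicated loss of viability.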
Turning to `C[N+](C)(C)CCCCCCCCCC[N+](C)(C)C`, the max response was -0.962% (inactive).
Same read-out and setting: as for `CCOC(=O)NC(O)C(Cl)(Cl)Cl` (stereo not drawn), the figure is 9.34% (inactive); as for `CCOC(=O)c1cncn1C(C)c1ccccc1` (stereo not drawn), -8.82% (inactive).
Turning to `CN(C)CCc1c[nH]c2ccccc12`, the max response was 16.8% (inactive).
Still for that read-out and setting: as for `O=C(O)Cc1ccccc1`, the figure is -12.8% (inactive); as for `CC[C@H](O)C(C[C@H](C)N(C)C)(c1ccccc1)c1ccccc1`, -14.1% (inactive).
The same measure, in the same setting: as for `CCC1(c2cnc[nH]2)Cc2ccccc2C1`, the figure is -21.2% (inactive).
Turning to `CC1=C2[C@H]3OC(=O)[C@@H](C)[C@@H]3CC[C@@]2(C)C=CC1=O`, the max response is 4.47% (inactive).
With `CN1C[C@H](C(=O)N[C@]2(C)O[C@@]3(O)[C@@H]4CCCN4C(=O)[C@H](Cc4ccccc4)N3C2=O)C[C@@H]2c3cccc4[nH]cc(c34)C[C@H]21`, the Potency is 2.35 µM (active).
Regarding `CCN(Cc1ccc(Cl)nc1)/C(=C/[N+](=O)[O-])NC`, the max response was 8.58% (inactive).
The same measure, in the same setting: the figure for `CCN(CC)C(C)C(=O)c1ccccc1` (stereo not drawn) is 2.91% (inactive); for `C#C[C@]1(O)C=C[C@H]2[C@@H]3CCC4=CC(=O)CC[C@@H]4[C@H]3CC[C@@]21CC` it is 2.38% (inactive).
In the case of `O=C(Nc1ccc(Cl)cc1)Nc1ccc(Cl)c(C(F)(F)F)c1`, the Potency is 12.6 µM (active).
On to `CCCN(CCC)CCc1c[nH]c2ccccc12`, for which the max response was -3.32% (inactive).
As for `CC(C)(C)OC(=O)c1ncn2c1[C@@H]1CCCN1C(=O)c1c(Br)cccc1-2`, the max response is 3.06% (inactive).
Same read-out and setting: the figure for `CCCOC(=O)Cc1ccc(OCC(=O)N(CC)CC)c(OC)c1` is -6.3% (inactive); for `C[C@H](N)[C@H](O)c1ccc(O)c(O)c1` it is -0.0676% (inactive).
As for `COc1cc(C[C@@H](C)N)c(OC)cc1Br`, the max response was 0.803% (inactive).
